# Experimental data published in PubChem BioAssay (NCI).
# About 83,000 compounds went through this panel and 20% of them were active in at least one assay; those are over-represented in the sample as a whole.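 Each cell line was grown in a 96-well plate and treated with one concentration of compound for 48 hours. Values below 10 were considered active.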 Active and inactive are the calls of the source.
# Tested on: HL-60(TB) leukemia
# Assay: NCI-60 one-dose screen, 48 h (100 = growth as untreated, 0 = no growth, -100 = all killed)
# Settings: 10 µM unless noted
row,SMILES,growth
1,CCOC(=O)c1[nH]c2c(c1C)-c1[nH]c(=O)c(S(=O)(=O)c3ccccc3)cc1SC2,54.7% [100 µM] (inactive)
2,c1ccc(Sc2ncccn2)nc1,100% (inactive)
3,c1csc(C2=NN3C(C2)c2ccccc2OC3c2ccncc2)c1 (stereo unspecified),97.8% (inactive)
4,O=C(/C=C/c1cccnc1)/C=C/c1cccnc1,-43.4% (active)
5,CCN(CC)Cc1cccc(C(=O)OC)c1,83.2% (inactive)
6,CC(O)CCC(C)[N+](=O)[O-] (stereo unspecified),96.9% (inactive)
7,COc1ccc(C(=O)Cn2cnc3c(Nc4cc(C(=O)Nc5ccc(N6CCN(CCO)CC6)cc5)ccc4C)ncnc32)cc1,83.6% (inactive)
8,CC(=O)c1c[nH]c2ccc(-c3ccnc(Nc4ccc(NC(=O)c5cccc(F)c5)c(CN5CCOCC5)c4)n3)cc12,-24.8% (active)
9,O=C(c1ccc2ncc(-c3nc(NC4CC4)ncc3F)n2c1)N1CCOCC1,-30.3% (active)
10,CC(C)[C@]12O[C@H]1[C@@H]1O[C@]13[C@]1(O[C@H]1C[C@H]1C4=C(CC[C@@]13C)C(=O)OC4)[C@@H]2OC(=O)CN(C)C,-24.3% (active)
11,CCCCCCC/C=C/[C@H]1O[C@]2(O)C(=O)C=C3C[C@@H](O[C@@H]4O[C@H](CO)[C@@H](O)C(O)[C@@H]4O)C[C@@H]3[C@H]2C=C1C (stereo partly specified),-46.4% (active)
12,COc1ccc(C(O)(CCC(C)C)C(CN2CCOCC2)c2ccc(Cl)cc2)cc1 (stereo unspecified),20.9% (inactive)
13,Cc1ccc(S(=O)(=O)NCCNc2nccc(-c3c(-c4cccc(N)c4)nc4sccn34)n2)cc1,110% (inactive)
14,CCOS(=O)(=O)c1ccc([N+](=O)[O-])cc1,95.9% (inactive)
15,COC(=O)[C@@H]1CCCN1C(=O)[C@H]1CCCN1C(=O)[C@@H](Cc1c[nH]c2ccccc12)NC(=S)Nc1cc(C(F)(F)F)cc(C(F)(F)F)c1,12.2% (inactive)
16,COc1ccc(/C(CS(=O)(=O)c2ccccc2)=N\O)cc1,99.5% (inactive)
17,C#CC(C)(O)[C@@H]1C[C@H](CC(=O)O)C1(C)C (stereo partly specified),113% (inactive)
18,CCCn1nc(C(=O)N2CCCCC2)c2c1CCC(N1CCC(c3ccncc3)CC1)C2 (stereo unspecified),96.6% (inactive)
19,Cn1c2ccccc2c2c3c(c4c5ccccc5n(C)c4c21)C(=O)OC3,98.5% (inactive)
20,COc1ccc2[nH]c3nc4cnccc4cc3c2c1,108% (inactive)
21,CCC[S@](=O)c1ccc2nc(NC(=O)OC)[nH]c2c1,77.1% (inactive)
22,Cc1ccc(-c2nc(SCc3nc4cc(Cl)c(Cl)cc4[nH]3)[nH]c(=O)c2C#N)cc1,96.9% (inactive)
23,COC(=O)c1c2c(c(C)[n+]([O-])c1C)C(=O)C(NCc1ccc(OC)cc1)=CC2=O,-51.1% (active)
24,O=S(=O)(NCCNc1nccc(-c2c(-c3ccc(F)c(O)c3)nc3occn23)n1)c1ccccc1,63.6% (inactive)
25,COc1ccc(Sc2[nH]c(C=O)c3ccccc23)cc1,14.7% (inactive)
26,COc1ccc(Cn2cc(C(=O)N=Nc3c(O)[nH]c4c(Cl)cccc34)nn2)cc1,97.4% (inactive)
